Growth inhibition data for nine compounds are collected here from PubChem BioAssay (NCI).

A short description of experiment [1]: NCI Yeast Anticancer Drug Screen. Data for the rad50 strain (AID 155).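 Also: 0% = growth of vehicle-only cultures of the same strain.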 As to conditions: S. cerevisiae rad50 strain growth inhibition, active compounds read high. Put shortly: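 Cells are treated with compound, grown, and their growth is then scored against vehicle-only cultures of the same repair-deficient yeast strain.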
The nature of experiment [2]: NCI Yeast Anticancer Drug Screen. Data for the mec2-1 strain (AID 157). Conditions: S. cerevisiae mec2-1 strain, active compounds read high. Put shortly: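 Each compound was tested on mec2-1 yeast, a strain altered in DNA damage repair or cell cycle control. Growth inhibition is reported relative to vehicle.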
The nature of experiment [3]: NCI Yeast Anticancer Drug Screen. Data for the sgs1 mgt1 strain (AID 161).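 Also: 0% = growth of cultures given vehicle only.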 As to conditions: S. cerevisiae sgs1 mgt1 strain, active compounds read high. Put shortly:
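Inhibition of yeast growth, normalised to vehicle-treated controls, is reported for a strain bearing genetic alterations in DNA damage repair.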

The nature of experiment [4]: NCI Yeast Anticancer Drug Screen. Data for the cln2 rad14 strain (AID 165).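 Also: 0% = growth equal to vehicle treated cultures.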 Conditions: S. cerevisiae cln2 rad14 strain, active compounds read high. Put shortly: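 Test compounds were added to cln2 rad14 yeast cultures; inhibition of growth was then determined by comparison with vehicle treatment.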
Experiment [5] is described as follows: NCI Yeast Anticancer Drug Screen. Data for the bub3 strain (AID 167). As to conditions: S. cerevisiae bub3 mutant strain, active compounds read high. Put shortly:
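Part of a panel of yeast mutants defective in DNA damage repair or cell cycle regulation. Each strain is grown with compound, and inhibition is calculated relative to solvent-treated cultures.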

Experiment [6] in a line: NCI Yeast Anticancer Drug Screen. Data for the mlh1 rad18 strain (AID 175). As to conditions: S. cerevisiae mlh1 rad18 strain growth inhibition, active compounds read high. Put shortly:
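Inhibition values reflect reduced growth of mutant yeast versus vehicle-treated controls following compound exposure; the mutations affect DNA damage repair.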

Setting [7] is: at 5.0 µM (retest, dose inferred, filed as 0.5).
The mark [8] stands for this setting: at 50.0 µM (retest, dose inferred, filed as 5.0).

Each structure is given as a SMILES string. Compounds without any hit were thinned out: in the full panel of roughly 79,000, 15% have a hit. A number with no mark means an inactive call. Calls of active or inactive are those of the source. Rule as the data show it: active = growth inhibition above about 70%; inactive = the rest.

As for `Cc1cc(-c2ccccc2)c(C)c(-c2ccccc2)c1-c1ccccc1`, the growth inhibition is 5% in experiment [1] (setting [7]); 4% in experiment [1] (setting [8]); 74.6% (active) in experiment [1] (at 50.0 µM); 0% in experiment [2] (setting [7]); -1% in experiment [2] (setting [8]); 37.9% in experiment [2] (at 50.0 µM). Also, the growth inhibition in experiment [3] (setting [7]) is 3%; in experiment [3] (setting [8]), 7%; in experiment [3] (at 50.0 µM), 40%; in experiment [4] (setting [7]) it was -5%; in experiment [4] (setting [8]) it was 64%; in experiment [4] (at 50.0 µM) it was 80.7% (active). In addition, the growth inhibition in experiment [5] (setting [7]) was -13%; in experiment [5] (setting [8]), 13%; in experiment [5] (at 50.0 µM), 57.4%; in experiment [6] (setting [7]) it was 1%; in experiment [6] (setting [8]), 16%; in experiment [6] (at 50.0 µM), 60.8%.
With `Cc1ccc(C2=C(C#N)C(c3ccccc3)C(C#N)=C(N)O2)cc1` (configuration not stated), the growth inhibition in experiment [1] (setting [7]) is 57%; in experiment [1] (setting [8]), 95% (active); in experiment [1] (at 50.0 µM) it was 97.5% (active); in experiment [2] (setting [7]), 53%; in experiment [2] (setting [8]), 99% (active); in experiment [2] (at 50.0 µM), 98.5% (active). Moreover, the growth inhibition is 71% (active) in experiment [3] (setting [7]); 98% (active) in experiment [3] (setting [8]); 97.8% (active) in experiment [3] (at 50.0 µM); 35% in experiment [4] (setting [7]); 99% (active) in experiment [4] (setting [8]); 98.9% (active) in experiment [4] (at 50.0 µM). Besides, the growth inhibition in experiment [5] (setting [7]) is 48%; in experiment [5] (setting [8]), 98% (active); in experiment [5] (at 50.0 µM), 97.9% (active); in experiment [6] (setting [7]), 59%; in experiment [6] (setting [8]) it was 98% (active); in experiment [6] (at 50.0 µM), 98.5% (active).
`Cc1cccc(Cl)c1NC(=O)/C=C/c1ccccc1`: the growth inhibition in experiment [1] (setting [7]) is 41%; in experiment [1] (setting [8]), 44%; in experiment [1] (at 50.0 µM) it was -22.1%; in experiment [2] (setting [7]), 44%; in experiment [2] (setting [8]), 44%; in experiment [2] (at 50.0 µM), -6.05%. Further, the growth inhibition is -1% in experiment [3] (setting [7]); 23% in experiment [3] (setting [8]); 1.1% in experiment [3] (at 50.0 µM); 29% in experiment [4] (setting [7]); 6% in experiment [4] (setting [8]); -1.6% in experiment [4] (at 50.0 µM). For the same compound, the growth inhibition was 27% in experiment [5] (setting [7]); 39% in experiment [5] (setting [8]); 8.6% in experiment [5] (at 50.0 µM); 35% in experiment [6] (setting [7]); 48% in experiment [6] (setting [8]); -6.65% in experiment [6] (at 50.0 µM).
As to `CC1C(O)Oc2cc3c(cc2C1c1ccccc1O)OCO3` (configuration not stated), the growth inhibition in experiment [1] (setting [7]) is -10%; in experiment [1] (setting [8]) it was 77% (active); in experiment [1] (at 50.0 µM) it was 61.8%; in experiment [2] (setting [7]), -41%; in experiment [2] (setting [8]), 84% (active); in experiment [2] (at 50.0 µM) it was 32.1%. Besides, the growth inhibition was -33% in experiment [3] (setting [7]); 40% in experiment [3] (setting [8]); 56.5% in experiment [3] (at 50.0 µM); 20% in experiment [4] (setting [7]); 87% (active) in experiment [4] (setting [8]); 69.7% in experiment [4] (at 50.0 µM). For the same compound, the growth inhibition in experiment [5] (setting [7]) was 25%; in experiment [5] (setting [8]), 84% (active); in experiment [5] (at 50.0 µM), 38.6%; in experiment [6] (setting [7]), -13%; in experiment [6] (setting [8]), 90% (active); in experiment [6] (at 50.0 µM) it was 54.5%.
For `CC1=C/C(=C\c2ccc([N+](=O)[O-])o2)C(=O)O1`, the growth inhibition in experiment [1] (setting [7]) was 95% (active); in experiment [1] (setting [8]), 99% (active); in experiment [1] (at 50.0 µM) it was 99.3% (active); in experiment [2] (setting [7]) it was 86% (active); in experiment [2] (setting [8]), 99% (active); in experiment [2] (at 50.0 µM), 99.5% (active). Further, the growth inhibition is 93% (active) in experiment [3] (setting [7]); 52% in experiment [3] (setting [8]); 99.2% (active) in experiment [3] (at 50.0 µM); 97% (active) in experiment [4] (setting [7]); 99% (active) in experiment [4] (setting [8]); 99.3% (active) in experiment [4] (at 50.0 µM). Also, the growth inhibition was 49% in experiment [5] (setting [7]); 99% (active) in experiment [5] (setting [8]); 98.8% (active) in experiment [5] (at 50.0 µM); 97% (active) in experiment [6] (setting [7]); 99% (active) in experiment [6] (setting [8]); 99.2% (active) in experiment [6] (at 50.0 µM).
As for `COc1cc(C)cc(C(=O)OCc2ccccc2)c1C1=C(Cl)C(=O)C(Cl)=CC1=O`, the growth inhibition is 16% in experiment [1] (setting [7]); 16% in experiment [1] (setting [8]); 85.5% (active) in experiment [1] (at 50.0 µM); 12% in experiment [2] (setting [7]); 12% in experiment [2] (setting [8]); 83.9% (active) in experiment [2] (at 50.0 µM). Moreover, the growth inhibition in experiment [3] (setting [7]) was 5%; in experiment [3] (setting [8]), 5%; in experiment [3] (at 50.0 µM), 87.5% (active); in experiment [4] (setting [7]), 10%; in experiment [4] (setting [8]), 10%; in experiment [4] (at 50.0 µM), 82% (active). The growth inhibition in experiment [5] (setting [7]) is -16%; in experiment [5] (setting [8]) it was -16%; in experiment [5] (at 50.0 µM), 80.5% (active); in experiment [6] (setting [7]) it was 4%; in experiment [6] (setting [8]) it was 4%; in experiment [6] (at 50.0 µM), 74.5% (active).
For `CC1=CC(=O)C=C(Br)C1=O`, the growth inhibition was 18% in experiment [1] (setting [7]); 99% (active) in experiment [1] (setting [8]); 98.8% (active) in experiment [1] (at 50.0 µM); 12% in experiment [2] (setting [7]); 99% (active) in experiment [2] (setting [8]); 99.5% (active) in experiment [2] (at 50.0 µM). For the same compound, the growth inhibition is 6% in experiment [3] (setting [7]); 95% (active) in experiment [3] (setting [8]); 99.3% (active) in experiment [3] (at 50.0 µM); 2% in experiment [4] (setting [7]); 41% in experiment [4] (setting [8]); 87.7% (active) in experiment [4] (at 50.0 µM). The growth inhibition in experiment [5] (setting [7]) was 11%; in experiment [5] (setting [8]), 99% (active); in experiment [5] (at 50.0 µM), 99.2% (active); in experiment [6] (setting [7]), 13%; in experiment [6] (setting [8]) it was 99% (active); in experiment [6] (at 50.0 µM), 99.2% (active).
Take `O=[N+]([O-])C1=Cc2cc(Cl)ccc2OC1c1cccc2ccccc12` (configuration not stated): the growth inhibition in experiment [1] (setting [7]) was 98% (active); in experiment [1] (setting [8]) it was 83% (active); in experiment [1] (at 50.0 µM), 80.5% (active); in experiment [2] (setting [7]) it was 97% (active); in experiment [2] (setting [8]) it was 81% (active); in experiment [2] (at 50.0 µM), 88.2% (active). Besides, the growth inhibition in experiment [3] (setting [7]) is 97% (active); in experiment [3] (setting [8]), 86% (active); in experiment [3] (at 50.0 µM), 84.2% (active); in experiment [4] (setting [7]), 97% (active); in experiment [4] (setting [8]) it was 80% (active); in experiment [4] (at 50.0 µM), 87.1% (active). The growth inhibition in experiment [5] (setting [7]) was 97% (active); in experiment [5] (setting [8]), 91% (active); in experiment [5] (at 50.0 µM) it was 85.5% (active); in experiment [6] (setting [7]), 98% (active); in experiment [6] (setting [8]), 87% (active); in experiment [6] (at 50.0 µM) it was 75.8% (active).
For the compound `CC(=O)SC(C[N+](=O)[O-])c1ccc2c(c1)OCO2` (configuration not stated), the growth inhibition is 55% in experiment [1] (setting [7]); 91% (active) in experiment [1] (setting [8]); 91% (active) in experiment [1] (at 50.0 µM); 69% in experiment [2] (setting [7]); 100% (active) in experiment [2] (setting [8]); 93% (active) in experiment [2] (at 50.0 µM). The growth inhibition in experiment [3] (setting [7]) is 53%; in experiment [3] (setting [8]), 99% (active); in experiment [3] (at 50.0 µM) it was 93.5% (active); in experiment [4] (setting [7]), 44%; in experiment [4] (setting [8]), 57%; in experiment [4] (at 50.0 µM), 91.3% (active). Also, the growth inhibition is 63% in experiment [5] (setting [7]); 96% (active) in experiment [5] (setting [8]); 92.5% (active) in experiment [5] (at 50.0 µM); 59% in experiment [6] (setting [7]); 97% (active) in experiment [6] (setting [8]); 90.3% (active) in experiment [6] (at 50.0 µM).
